“And” between values parts separate entries of the source, which are not always exact repeats. Equal entries are not always repeated. Results filed as inconclusive are left out. More than one record can exist for a structure, and the calls need not agree. The source made the active and inactive calls. Unless noted, calls come from the whole dose curve; as a rule, active = well fitted curve in the direction sought with a large enough effect in the repeat runs; inconclusive = weak or mixed curves; inactive = no such curve, though single readings can be large; an effect the other way counts as inactive or inconclusive.

Test [1] in a line: qHTS assay to identify small molecule agonists of the vitamin D receptor (VDR) signaling pathway - cell viability counter screen (AID 743224). Note: nearly all actives have a fitted effect of over 50% in size. Note: potency is the fitted concentration of half-maximal effect. The essentials:
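Here cell health was gauged by luminescent ATP detection (CellTiter-Glo, 30 min RT) in VDR-bla cells that had been incubated with test compounds for 16 h at 37C and 5% CO2.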
(qHTS replaces the single test concentration by a dilution series.)

Test [2] is described as follows: qHTS assay to identify small molecule antagonists of the vitamin D receptor (VDR) signaling pathway - cell viability counter screen (AID 743225). Note: nearly all actives have a fitted effect of over 50% in size. The essentials:
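Compounds were pinned onto VDR-bla HEK 293T cells together with 1-alpha,25-dihydroxyvitamin D3 at 3 nM final. After 16 h at 37C and 5% CO2 plus the reporter readout, cell viability was measured by CellTiter-Glo luminescence (30 min, room temperature).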

Test [3] is described as follows: qHTS assay to identify small molecule agonists of the NFkB signaling pathway (AID 1159509; active = well fitted curve in the direction sought with a large enough effect in the signal ratio in the repeat runs, not every such curve was filed as active; the % refers to the signal ratio; note: series mostly up to about 61 µM). The essentials:
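ME-180 NFkB-bla, 2,000 cells/well, overnight plating; cpd pinned in DMSO, 5 h 37 C; B/G FRET substrate 1.5 h RT; ex 405, em 460/530 nm.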

Test [4] is described as follows: qHTS assay to identify small molecule agonists of the NFkB signaling pathway - cell viability counter screen (AID 1159515; calls by dose curve; note: series mostly up to about 61 µM; nearly all actives have a fitted effect of over 55% in size). The essentials:
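5 hr compound treatment of NFkB-bla ME-180 cells (2,000/well, seeded overnight beforehand), followed by reporter substrate for 1.5 hr. CellTiter-Glo added afterward; luminescence after 30 min RT.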

The nature of test [5]: qHTS assay to identify small molecule agonists of the endoplasmic reticulum stress response signaling pathway (AID 1159516; active = well fitted activation curve with a large enough effect in the signal ratio in the repeat runs, not every such curve was filed as active; the % refers to the signal ratio). The essentials:
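Reporter HeLa cells (ESRE-beta-lactamase) underwent 5 hr compound incubation at 37 C and 5% CO2 in quantitative HTS format. Detection followed 2 hr of FRET substrate loading at room temperature.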

A short description of test [6]: qHTS assay to identify small molecule agonists of the endoplasmic reticulum stress response signaling pathway - cell viability counter screen (AID 1159517; calls by dose curve;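 note: HeLa cells carrying an ER stress response element beta-lactamase reporter; series mostly up to about 61 µM; nearly all actives have a fitted effect of over 50% in size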). The essentials:
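ESRE-bla HeLa cells, 1,500 per well, seeded overnight then treated with compounds for 5 hr at 37 C. After the beta-lactamase read, viability in the same wells is measured by CellTiter-Glo luminescence after 30 min at room temperature.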

A short description of test [7]: qHTS assay to identify small molecule antagonists of the retinoid-related orphan receptor gamma (ROR-gamma) signaling pathway - cell viability counter screen (AID 1159520). Note: nearly all actives have a fitted effect of over 50% in size. Note: potency is the fitted concentration of half-maximal effect. The essentials: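 Tet-on ROR gamma CHO cells were given compounds for 2 hr, then doxycycline hyclate at 1 uM final, and incubated 16 hr at 37 C. Viability was measured as ATP content by CellTiter-Glo luminescence.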

The nature of test [8]: qHTS assay to identify small molecule agonists of the AP-1 signaling pathway - cell viability counter screen (AID 1159525; calls by dose curve; note: nearly all actives have a fitted effect of over 55% in size; note: potency is the fitted concentration of half-maximal effect). The essentials: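 AP-1-bla ME-180 cells in Opti-MEM with 0.5% dialyzed FBS, compound exposure 5 h at 37 C in 15-point titration. Viability read in the same wells as ATP content by CellTiter-Glo luminescence, normalised to tetra-n-octylammonium bromide and DMSO controls.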

A short description of test [9]: qHTS assay to identify small molecule agonists of the AP-1 signaling pathway (AID 1159526; calls by dose curve; note: potency is the fitted concentration of half-maximal effect).
For test [10], the target named is Retinoic acid receptor RXR-alpha (Homo sapiens) (UniProt P19793). Put plainly: qHTS assay to identify small molecule agonists of the RXR signaling pathway (AID 1159527; calls by dose curve; note: nearly all actives have a fitted effect of over 35% in size). The essentials:
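Using 9-cis retinoic acid as the reference agonist, chemicals were tested in HEK 293T cells […] for 16 hr; substrate loading lasted 2 hr at room temperature.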

Test [11] in a line: qHTS assay to identify small molecule agonists of the RXR signaling pathway - cell viability counter screen (AID 1159529). Note: nearly all actives have a fitted effect of over 50% in size. Note: potency is the fitted concentration of half-maximal effect. The essentials: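 Compounds dissolved in DMSO were pinned onto HEK 293T cells carrying a beta-lactamase reporter under RXR-alpha control and incubated 16 hr. Cytotoxicity was then quantified by CellTiter-Glo luminescence.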
Test [12] is described as follows: qHTS assay to identify small molecule antagonists of the retinoid acid receptor (RAR) signaling pathway - cell viability counter screen (AID 1159551). Note: nearly all actives have a fitted effect of over 35% in size. The essentials: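 Seed C3RL4 cells; next day add compound, then retinol to 1 uM final; incubate 6 h at 37 C; add CellTiter-Glo; read luminescence after 30 min at RT.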
Test [13] is described as follows: qHTS assay to identify small molecule antagonists of the retinoic acid receptor (RAR) signaling pathway (AID 1159552; note: nearly all actives have a fitted effect of over 50% in size). The essentials: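 Test chemicals and DMSO controls were pin-transferred onto C3RL4 cells a day after seeding; retinol (1 uM final) followed at once. Luminescent reporter output was quantified after 6 hr of co-incubation and 30 min with detection reagent.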

Test [14] in a line: qHTS assay to identify small molecule agonists of the retinoic acid receptor (RAR) signaling pathway (AID 1159553). The essentials:
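Activation of retinol signaling was monitored via a RARE luciferase reporter in C3RL4 cells. After 6 hr compound treatment at 37 C, detection reagent was added for 30 min at room temperature before luminescence reading.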

Test [15] has as its target Nuclear receptor ROR-gamma (Homo sapiens) (UniProt P51449). Put plainly: qHTS assay to identify small molecule antagonists of the retinoid-related orphan receptor gamma (ROR-gamma) signaling pathway (AID 1159521; note: nearly all actives have a fitted effect of over 50% in size; note: potency is the fitted concentration of half-maximal effect). The essentials:
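Test compounds were applied to Tet-on RORγ CHO cells 2 h ahead of doxycycline hyclate (1 uM final). Luciferase reporter activity was quantified by luminescence after 16 h at 37 C and 5% CO2.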

Sequence of Retinoic acid receptor RXR-alpha (Homo sapiens) (P19793 whole entry, looked up): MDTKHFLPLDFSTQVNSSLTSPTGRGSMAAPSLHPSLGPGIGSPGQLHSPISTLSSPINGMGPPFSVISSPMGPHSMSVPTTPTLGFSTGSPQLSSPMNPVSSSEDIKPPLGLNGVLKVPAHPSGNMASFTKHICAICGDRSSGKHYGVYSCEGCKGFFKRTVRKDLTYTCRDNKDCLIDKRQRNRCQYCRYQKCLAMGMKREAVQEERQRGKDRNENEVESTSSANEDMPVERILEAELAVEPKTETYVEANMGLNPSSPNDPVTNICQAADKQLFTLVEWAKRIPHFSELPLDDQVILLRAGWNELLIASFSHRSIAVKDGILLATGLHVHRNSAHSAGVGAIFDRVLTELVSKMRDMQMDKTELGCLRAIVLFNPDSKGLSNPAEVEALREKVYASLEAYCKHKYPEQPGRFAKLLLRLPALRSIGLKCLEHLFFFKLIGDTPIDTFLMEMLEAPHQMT

For `CCc1ccc(O)cc1`, the Potency entry in test [1], in test [2], in test [6], in test [7], in [8] and in test [9] was “inactive” each time. In addition, the Potency result in test [10], in test [11], in [12], in test [13] and in test [14] was “inactive” in each case. The compound was called inactive in [3], in test [4] and in test [5].

Take `CC1CC(OC(=O)c2ccccc2O)CC(C)(C)C1` (stereo unspecified): the Potency in [1] was 34.3 µM (active) and inactive. Further, the Potency entry in test [2], in test [6], in [7], in test [15], in [8] and in test [10] was “inactive” each time. Moreover, the Potency result in test [11], in test [12], in test [13] and in test [14] was “inactive” each time. For the same compound, the call in [3], in [4] and in [5] was inactive.

`COC(=O)c1ccc(C(=O)OC)cc1`: the Potency result in [1], in [2], in [6], in test [7], in test [9] and in [10] was “inactive” each time. Moreover, the Potency entry in test [12], in test [13] and in test [14] was “inactive” throughout. For the same compound, the outcome in [3], in [4] and in [5] was inactive. Moreover, the Potency in test [15] was 1.96 µM (active) and inactive; in test [8] it was 12.5 µM (active) and inactive; in [11], 15.7 µM (active) and inactive.

With `CCOC(=O)[C@H](CCc1ccccc1)N[C@@H](C)C(=O)N1Cc2ccccc2C[C@H]1C(=O)O`, the Potency result in test [1], in test [2], in test [6], in [7], in [8] and in test [10] was “inactive” throughout. In addition, the Potency entry in [11], in test [12], in test [13] and in [14] was “inactive” each time. Further, the call in test [3], in [4] and in [5] was inactive. Further, the Potency entry in test [9] was “inactive and 26.8 µM (active)”.

In the case of `C[C@@H](O)[C@H]1C(=O)N2C(C(=O)O)=C(S[C@@H]3CN[C@H](C(=O)N(C)C)C3)[C@H](C)[C@H]12`, the Potency result in [1], in [2], in [6], in [7], in [15] and in test [8] was “inactive” throughout. Also, the Potency entry in test [9], in test [10], in test [11], in test [12], in test [13] and in test [14] was “inactive” in each case. Also, the compound was classed as inactive in [3], in test [4] and in test [5].

In the case of `Cn1c([N+](=O)[O-])cnc1COC(N)=O`, the Potency result in [1], in test [2], in [6], in test [7], in test [15] and in test [8] was “inactive” in each case. The Potency result in [9], in test [10], in [11], in test [12], in [13] and in test [14] was “inactive” throughout. Moreover, the result in test [3], in test [4] and in test [5] was inactive.

With `CC1(C)CC(N=C=O)CC(C)(CN=C=O)C1` (stereo unspecified), the Potency entry in [1], in [2], in [6], in test [7], in test [15] and in [8] was “inactive” each time. The Potency result in test [9], in [10], in [11], in [12], in test [13] and in test [14] was “inactive” each time. For the same compound, the compound was called inactive in [3], in test [4] and in [5].

On to `COC(=O)Nc1nc2ccc(Sc3ccccc3)cc2[nH]1`, for which the Potency entry in test [1], in [2], in test [6], in test [8], in test [9] and in [11] was “inactive” each time. Also, the Potency entry in test [12] and in [13] was “inactive” each time. Further, the compound was called inactive in test [3], in test [4] and in test [5]. Further, the Potency in test [7] was 26.6 µM (active); in test [15], 54.5 µM (active) and inactive.

As for `O=S(=O)(O)CCS`, the Potency result in test [1], in [2], in [6], in test [7], in test [15] and in [8] was “inactive” in each case. Moreover, the Potency entry in test [9], in test [10], in test [11] and in [12] was “inactive” throughout. Moreover, the outcome in [3], in [4] and in test [5] was inactive.

As to `NCc1cccc(CN)c1`, the Potency result in test [1], in test [2], in [6], in test [7], in [8] and in [9] was “inactive” throughout. In addition, the Potency entry in [10], in test [11], in test [12], in test [13] and in [14] was “inactive” throughout. For the same compound, the call in test [3], in [4] and in [5] was inactive.

For the compound `C=C(C)C(=O)OCCC[Si](OC)(OC)OC`, the Potency entry in test [1], in test [2], in [6], in [7], in test [15] and in [8] was “inactive” in each case. For the same compound, the Potency result in test [9], in test [10], in test [11], in test [12], in [13] and in test [14] was “inactive” throughout. Besides, the outcome in test [3], in test [4] and in [5] was inactive.

As to `CCCCNC(N)=O`, the Potency entry in test [1], in test [2], in [6], in test [7], in test [15] and in [8] was “inactive” throughout. In addition, the Potency result in test [9], in test [10], in test [11], in test [12], in test [13] and in [14] was “inactive” each time. In addition, the call in test [3], in [4] and in test [5] was inactive.

`CCCCC/C=C\C/C=C\CCCCCCCC(=O)OC`: the Potency result in test [1] was “inactive and 49 µM (active)”; in [11] it was “inactive and 34.7 µM (active)”. In addition, the Potency result in test [2], in test [6], in test [7], in test [15], in [8] and in test [9] was “inactive” throughout. Besides, the Potency entry in [10], in test [12], in [13] and in test [14] was “inactive” each time. Moreover, the outcome in test [3], in test [4] and in test [5] was inactive.

On to `CCCCCCCCC`, for which the Potency result in test [1], in test [2], in [6], in [7], in [15] and in [8] was “inactive” in each case. The Potency result in test [9], in test [10], in test [11] and in [12] was “inactive” throughout. In addition, the compound was called inactive in test [3], in test [4] and in [5].

As for `CCCCC(CC)COC(=O)/C=C\C(=O)OCC(CC)CCCC` (stereo unspecified), the Potency result in test [1], in test [2], in test [6], in [7], in test [15] and in test [8] was “inactive” in each case. In addition, the Potency result in test [9], in test [10], in [11], in test [12], in [13] and in [14] was “inactive” throughout. Moreover, the compound was called inactive in test [3], in test [4] and in test [5].

As for `O=C1N=C(O)CN1/N=C/c1ccc(-c2ccc([N+](=O)[O-])cc2)o1`, the Potency result in [1], in test [2], in test [6], in test [7], in test [15] and in test [8] was “inactive” in each case. The Potency result in test [9], in test [11] and in test [12] was “inactive” each time. Also, the result in test [3], in test [4] and in test [5] was inactive.

Turning to `CCC(=O)O`, the Potency entry in test [1], in [2], in [6], in test [7], in test [15] and in test [8] was “inactive” each time. Also, the Potency entry in test [9], in test [10], in [11], in test [12] and in test [13] was “inactive” in each case. For the same compound, the result in [3], in [4] and in test [5] was inactive.

Consider `CC1(C)O[C@@H]2C[C@H]3[C@@H]4C[C@H](F)C5=CC(=O)CC[C@]5(C)[C@H]4[C@@H](O)C[C@]3(C)[C@]2(C(=O)CO)O1`, for which the Potency entry in test [1], in [2], in test [6], in [7], in [15] and in [8] was “inactive” each time. In addition, the Potency entry in test [9], in [10], in test [11], in test [12], in test [13] and in test [14] was “inactive” throughout. Besides, the call in test [3], in test [4] and in [5] was inactive.

For the origin of these results see PubChem BioAssay (Tox21).
